# Measured values: the supplement of paper PMC8007513
# Where a name gives a salt, the structure may show the parent alone. ± gives the standard error. The campaign covered roughly 1,300 compounds. About 130 (10%) showed an effect of 50% or more. For the sample, strong results were picked, then their nearest neighbours and some compounds at random.
# Test system: Trichoderma virens ATCC 9645
# Test: growth yield (OD600) with compound + IPBC relative to untreated control; higher = less growth inhibition
# Conditions: compound concentration: 100 uM, IPBC concentration: 200 ng/ml
# In short: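 Trichoderma virens ATCC 9645 spores from 7-day potato dextrose agar plates were suspended in potato dextrose broth at 15,000 spores ml^−1. Aliquots of 100 μl with library compounds at 100 μM final, with or without a co-applied biocide at 200 ng ml^−1, were grown in 96-well plates at 30 °C. OD600 was read at 40 h and 72 h on a BioTek EL800. Growth is expressed relative to the control without either agent, as means of duplicate screens.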
structure (smiles),measurement,setting,value
C[C@]12C[C@H](O)[C@H]3[C@@H](CCC4=CC(=O)CC[C@@]43C)[C@@H]1CC[C@@H]2C(=O)CO [Corticosterone] + CCCCNC(=O)OCC#CI [3-iodo-2-propynyl butylcarbamate (IPBC)],growth yield,40 h,94.2 ± 7.8%
same,growth yield,72 h,96.6 ± 5.6%
CCCC(C)(COC(N)=O)COC(=O)NC(C)C (stereo unspecified) [Carisoprodol] + CCCCNC(=O)OCC#CI [3-iodo-2-propynyl butylcarbamate (IPBC)],growth yield,40 h,84.8 ± 5.1%
same,growth yield,72 h,92.7 ± 5.5%
CN[C@@H]1C[C@@H](c2ccc(Cl)c(Cl)c2)c2ccccc21 [Indatraline hydrochloride] + CCCCNC(=O)OCC#CI [3-iodo-2-propynyl butylcarbamate (IPBC)],growth yield,40 h,29.4 ± 4.9%
same,growth yield,72 h,79.5 ± 1.7%
COc1ccc(OC)c(C(O)CNC(=O)CN)c1 (stereo unspecified) [Midodrine hydrochloride] + CCCCNC(=O)OCC#CI [3-iodo-2-propynyl butylcarbamate (IPBC)],growth yield,40 h,96.1 ± 4.3%
same,growth yield,72 h,104 ± 2.1%
CC(CCc1ccccc1)NCC(O)c1ccc(O)c(C(N)=O)c1 (stereo unspecified) [Labetalol hydrochloride] + CCCCNC(=O)OCC#CI [3-iodo-2-propynyl butylcarbamate (IPBC)],growth yield,40 h,73.38 ± 0.32%
same,growth yield,72 h,87.15 ± 0.1%
CCCCC(CC)CN1CN(CC(CC)CCCC)CC(C)(N)C1 (stereo unspecified) [Hexetidine] + CCCCNC(=O)OCC#CI [3-iodo-2-propynyl butylcarbamate (IPBC)],growth yield,40 h,28.6 ± 8.6%
same,growth yield,72 h,91.1 ± 1.8%
CN[C@H]1CC[C@@H](c2ccc(Cl)c(Cl)c2)c2ccccc21 [Sertraline] + CCCCNC(=O)OCC#CI [3-iodo-2-propynyl butylcarbamate (IPBC)],growth yield,40 h,30.8 ± 4.1%
same,growth yield,72 h,82.5 ± 2%
CCn1cc(C(=O)O)c(=O)c2cc(F)c(N3CCNCC3)nc21 [Enoxacin] + CCCCNC(=O)OCC#CI [3-iodo-2-propynyl butylcarbamate (IPBC)],growth yield,40 h,83.9 ± 1.6%
same,growth yield,72 h,87 ± 1.5%
Cc1c(N(C)CS(=O)(=O)O)c(=O)n(-c2ccccc2)n1C [Dipyrone] + CCCCNC(=O)OCC#CI [3-iodo-2-propynyl butylcarbamate (IPBC)],growth yield,40 h,92.4 ± 6.7%
same,growth yield,72 h,87.9 ± 5.2%
N[C@@H](Cc1cc(I)c(Oc2ccc(O)c(I)c2)c(I)c1)C(=O)O [Liothyronine] + CCCCNC(=O)OCC#CI [3-iodo-2-propynyl butylcarbamate (IPBC)],growth yield,40 h,93.1 ± 10%
same,growth yield,72 h,98.1 ± 6.4%
CO[C@@]1(NC(=O)C(C(=O)O)c2ccc(O)cc2)C(=O)N2C(C(=O)O)=C(CSc3nnnn3C)CO[C@@H]21 (stereo partly specified) [Moxalactam disodium salt] + CCCCNC(=O)OCC#CI [3-iodo-2-propynyl butylcarbamate (IPBC)],growth yield,40 h,97.1 ± 14%
same,growth yield,72 h,96 ± 7.7%
CCCCCCCCCCCCCCCC[N+](C)(C)CCN(Cc1ccc(OC)cc1)c1ncccn1 [Thonzonium bromide] + CCCCNC(=O)OCC#CI [3-iodo-2-propynyl butylcarbamate (IPBC)],growth yield,40 h,3.34 ± 0.16%
same,growth yield,72 h,2.62 ± 0.1%
NC(=O)N1c2ccccc2CC(=O)c2ccccc21 [Oxcarbazepine] + CCCCNC(=O)OCC#CI [3-iodo-2-propynyl butylcarbamate (IPBC)],growth yield,40 h,83.4 ± 2.4%
same,growth yield,72 h,92.9 ± 1.9%
CCN1CC(CCN2CCOCC2)C(c2ccccc2)(c2ccccc2)C1=O (stereo unspecified) [Doxapram hydrochloride] + CCCCNC(=O)OCC#CI [3-iodo-2-propynyl butylcarbamate (IPBC)],growth yield,40 h,88.6 ± 1.3%
same,growth yield,72 h,91.14 ± 0.32%
COc1ccnc(C[S+]([O-])c2nc3cc(OC(F)F)ccc3[nH]2)c1OC (stereo unspecified) [Pantoprazole sodium] + CCCCNC(=O)OCC#CI [3-iodo-2-propynyl butylcarbamate (IPBC)],growth yield,40 h,73.5 ± 2.4%
same,growth yield,72 h,98.9 ± 0.94%
C[N+]1([O-])[C@@H]2C[C@@H](OC(=O)[C@H](CO)c3ccccc3)C[C@H]1[C@@H]1O[C@@H]12 (stereo partly specified) [Scopolamin-N-oxide hydrobromide] + CCCCNC(=O)OCC#CI [3-iodo-2-propynyl butylcarbamate (IPBC)],growth yield,40 h,103 ± 2.2%
same,growth yield,72 h,102 ± 1.1%
CO[C@@]1(NC(=O)C2SC(=C(C(N)=O)C(=O)O)S2)C(=O)N2C(C(=O)O)=C(CSc3nnnn3C)CS[C@@H]21 (stereo partly specified) [Cefotetan] + CCCCNC(=O)OCC#CI [3-iodo-2-propynyl butylcarbamate (IPBC)],growth yield,40 h,94.8 ± 2.4%
same,growth yield,72 h,96.5 ± 1.9%
COc1cc(NC(C)CCCN)c2ncccc2c1 (stereo unspecified) [Primaquine diphosphate] + CCCCNC(=O)OCC#CI [3-iodo-2-propynyl butylcarbamate (IPBC)],growth yield,40 h,73.7 ± 11%
same,growth yield,72 h,117.7 ± 1.1%
CC[C@@H]([C@H](C)O)n1ncn(-c2ccc(N3CCN(c4ccc(OC[C@@H]5CO[C@@](Cn6cncn6)(c6ccc(F)cc6F)C5)cc4)CC3)cc2)c1=O [Posaconazole] + CCCCNC(=O)OCC#CI [3-iodo-2-propynyl butylcarbamate (IPBC)],growth yield,40 h,3.97 ± 1.4%
same,growth yield,72 h,3.78 ± 1.7%
CN(C)CCCSC(=N)N [Dimaprit dihydrochloride] + CCCCNC(=O)OCC#CI [3-iodo-2-propynyl butylcarbamate (IPBC)],growth yield,40 h,93.9 ± 6.5%
same,growth yield,72 h,95.8 ± 4.3%
COc1ccc(CN(CCN(C)C)c2ccccn2)cc1 [Pyrilamine maleate] + CCCCNC(=O)OCC#CI [3-iodo-2-propynyl butylcarbamate (IPBC)],growth yield,40 h,82.8 ± 4.6%
same,growth yield,72 h,92.4 ± 4.9%
"O=C(O)Cc1cc(I)c(Oc2ccc(O)c(I)c2)c(I)c1 [Tiratricol, 3,3',5-triiodothyroacetic acid] + CCCCNC(=O)OCC#CI [3-iodo-2-propynyl butylcarbamate (IPBC)]",growth yield,40 h,44 ± 1.8%
same,growth yield,72 h,73.41 ± 0.63%
CCOC1O[C@H]([C@@H](COCc2ccccc2)OCc2ccccc2)[C@H](OCc2ccccc2)[C@H]1O (stereo partly specified) [Tribenoside] + CCCCNC(=O)OCC#CI [3-iodo-2-propynyl butylcarbamate (IPBC)],growth yield,40 h,75.4 ± 2.1%
same,growth yield,72 h,88.1 ± 1.1%
Cc1ccc(-c2ncc(Cl)cc2-c2ccc(S(C)(=O)=O)cc2)cn1 [Etoricoxib] + CCCCNC(=O)OCC#CI [3-iodo-2-propynyl butylcarbamate (IPBC)],growth yield,40 h,88.79 ± 0.48%
same,growth yield,72 h,91.14 ± 0.73%
COC(c1ccccc1)(c1ccccc1)[C@H](Oc1nc(C)cc(C)n1)C(=O)O [Ambrisentan] + CCCCNC(=O)OCC#CI [3-iodo-2-propynyl butylcarbamate (IPBC)],growth yield,40 h,89.3 ± 5.7%
same,growth yield,72 h,93.9 ± 3.9%
CCC(C)n1ncn(-c2ccc(N3CCN(c4ccc(OCC5COC(Cn6cncn6)(c6ccc(Cl)cc6Cl)O5)cc4)CC3)cc2)c1=O (stereo unspecified) [Itraconazole] + CCCCNC(=O)OCC#CI [3-iodo-2-propynyl butylcarbamate (IPBC)],growth yield,40 h,14.3 ± 1.9%
same,growth yield,72 h,11.3 ± 1.7%
C[C@]12Cc3c[nH]nc3C[C@@H]1CC[C@@H]1[C@@H]2CC[C@@]2(C)[C@H]1CC[C@]2(C)O [Stanozolol] + CCCCNC(=O)OCC#CI [3-iodo-2-propynyl butylcarbamate (IPBC)],growth yield,40 h,91.02 ± 0.16%
same,growth yield,72 h,95.9%
CCN(CC)CCNc1ccc(CO)c2sc3ccccc3c(=O)c12 [Hycanthone] + CCCCNC(=O)OCC#CI [3-iodo-2-propynyl butylcarbamate (IPBC)],growth yield,40 h,124 ± 2.7%
same,growth yield,72 h,120 ± 0.63%
NC(Cc1cc(I)c(Oc2cc(I)c(O)c(I)c2)c(I)c1)C(=O)O (stereo unspecified) [Thyroxine (L)] + CCCCNC(=O)OCC#CI [3-iodo-2-propynyl butylcarbamate (IPBC)],growth yield,40 h,100 ± 11%
same,growth yield,72 h,98.8 ± 9%
C[C@]12C=CC(=O)C=C1CC[C@@H]1[C@@H]2[C@@H](O)C[C@@]2(C)[C@H]1CC[C@]2(O)C(=O)CO [Prednisolone] + CCCCNC(=O)OCC#CI [3-iodo-2-propynyl butylcarbamate (IPBC)],growth yield,40 h,82.8 ± 2.1%
same,growth yield,72 h,92.5 ± 0.42%
CC(C)N1CCN(c2ccc(OCC3COC(Cn4cncn4)(c4ccc(Cl)cc4Cl)O3)cc2)CC1 (stereo unspecified) [Terconazole] + CCCCNC(=O)OCC#CI [3-iodo-2-propynyl butylcarbamate (IPBC)],growth yield,40 h,69.9 ± 2.5%
same,growth yield,72 h,87 ± 1.3%
C#C[C@]1(O)CC[C@H]2[C@@H]3CCc4cc(OC)ccc4[C@H]3CC[C@@]21C [Ethynylestradiol 3-methyl ether] + CCCCNC(=O)OCC#CI [3-iodo-2-propynyl butylcarbamate (IPBC)],growth yield,40 h,87 ± 16%
same,growth yield,72 h,88.9 ± 12%
CCCN1CCCC[C@H]1C(=O)Nc1c(C)cccc1C [Ropivacaine hydrochloride] + CCCCNC(=O)OCC#CI [3-iodo-2-propynyl butylcarbamate (IPBC)],growth yield,40 h,88.5 ± 1.4%
same,growth yield,72 h,91.98 ± 0.1%
CC(C)c1cccc(C(C)C)c1O [Propofol] + CCCCNC(=O)OCC#CI [3-iodo-2-propynyl butylcarbamate (IPBC)],growth yield,40 h,101 ± 2.9%
same,growth yield,72 h,98.4 ± 1.3%
CC(=O)N1CCN(c2ccc(OCC3COC(Cn4ccnc4)(c4ccc(Cl)cc4Cl)O3)cc2)CC1 (stereo unspecified) [Ketoconazole] + CCCCNC(=O)OCC#CI [3-iodo-2-propynyl butylcarbamate (IPBC)],growth yield,40 h,3.34 ± 0.48%
same,growth yield,72 h,2.52 ± 0.42%
CN(C)CCN(Cc1ccc(Cl)cc1)c1ccccn1 [Chloropyramine hydrochloride] + CCCCNC(=O)OCC#CI [3-iodo-2-propynyl butylcarbamate (IPBC)],growth yield,40 h,76.1 ± 1.1%
same,growth yield,72 h,92.3 ± 2.3%
NS(=O)(=O)c1cc2c(cc1C(F)(F)F)NCNS2(=O)=O [Hydroflumethiazide] + CCCCNC(=O)OCC#CI [3-iodo-2-propynyl butylcarbamate (IPBC)],growth yield,40 h,89.1 ± 1.1%
same,growth yield,72 h,92.4 ± 0.73%
COc1cc([C@@H]2c3cc4c(cc3[C@H](O)[C@H]3COC(=O)[C@H]23)OCO4)cc(OC)c1OC [Podophyllotoxin] + CCCCNC(=O)OCC#CI [3-iodo-2-propynyl butylcarbamate (IPBC)],growth yield,40 h,104 ± 6.3%
same,growth yield,72 h,102 ± 4.5%
